The nature of the assay: enhancers of NK cell killing of ovarian tumor cells, primary screen, imaging, OVCAR3, primary NK cells, calcein-AM imaging (AID 1508625).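 Note: compound given to NK cells 16 h before adding targets at 1.5 to 1 ratio.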 The conditions noted are these: OVCAR3 lysis by primary NK cells, at 5 µM; z-score: measured here: robust Z-score, single-point normalisation.

The structures appear in SMILES notation.

For `Cc1ccc(N2C(=O)CC(NCCc3ccc(F)cc3)C2=O)cc1` (stereo unspecified), the corrected activity, negative = more killing was -3.27% and the z-score was -1.25.

On to `CCOC(=O)CC(NCc1ccc(Cl)c([N+](=O)[O-])c1)c1cccs1` (stereo unspecified), for which the corrected activity, negative = more killing was -7.84% and the z-score was -2.12.

Take `Cc1ccc(S(=O)(=O)n2nc(OC(=O)c3ccc(C)c(C)c3)cc2N)cc1`: the corrected activity, negative = more killing is -5.25% and the z-score was -1.67.

As to `O=[N+]([O-])c1ccc(CNC2CCCC2)cc1`, the corrected activity, negative = more killing was -5.52% and the z-score was -1.76.

In the case of `CCC(=O)Nc1ccccc1C(=O)C(=O)Nc1ccccc1`, the corrected activity, negative = more killing was -1% and the z-score was -0.557.

For `Cc1ccc(C(=O)Nc2ccc(NC(=O)c3ccc(C(C)(C)C)cc3)cc2)cc1[N+](=O)[O-]`, the corrected activity, negative = more killing was -2.5% and the z-score is -0.888.

In the case of `COC(=O)c1[nH]c(=O)c2ccccc2c1O`, the corrected activity, negative = more killing was -4.14% and the z-score is -1.63.

On to `COc1ccccc1OCCCCCCN1CCOCC1`, for which the corrected activity, negative = more killing was -4.44% and the z-score was -1.82.

For `O=C(c1ccc2c(=O)n(Cc3ccco3)c(=S)[nH]c2c1)N1CCOCC1`, the corrected activity, negative = more killing was -3.78% and the z-score is -1.2.

Turning to `Cn1c(SCC(=O)Nc2cc(C(F)(F)F)ccc2Cl)nc2c([nH]c3ccccc32)c1=O`, the corrected activity, negative = more killing is -6.37% and the z-score is -1.58.

As to `CN1C(=O)c2ccccc2C(C(=O)Nc2ccc3c(c2)OCCO3)C1c1cccs1` (stereo unspecified), the corrected activity, negative = more killing is -7.21% and the z-score is -1.79.

`Cc1ccc(C=C(NC(=O)c2ccc(C)cc2)c2nc3ccccc3[nH]2)cc1`: the corrected activity, negative = more killing was -1.41% and the z-score is -0.73.

Consider `CCOc1ccc(C2C(N3C(=O)c4ccc([N+](=O)[O-])cc4C3=O)C(=O)N2c2ccc(Cl)cc2)cc1` (stereo unspecified), for which the corrected activity, negative = more killing was 0.896% and the z-score is 0.278.

In the case of `CC(=O)Nc1ccc(NC(=O)CC2OCC3CCCCN3C2=O)cc1` (stereo unspecified), the corrected activity, negative = more killing is -5.1% and the z-score is -1.95.

Take `CCOC(=O)c1ccc2c(c1)[C@@H]1C=CC[C@@H]1[C@H](c1ccccc1C(F)(F)F)N2`: the corrected activity, negative = more killing was -3.03% and the z-score is -0.905.

Consider `Cc1ccc(C(=O)COC(=O)c2ccc(N3C(=O)C4CCC(C)CC4C3=O)cc2)cc1[N+](=O)[O-]` (stereo unspecified), for which the corrected activity, negative = more killing was -2.55% and the z-score is -1.37.

`COC(=O)c1ccc(COC(=O)c2ccccc2Cl)cc1`: the corrected activity, negative = more killing is -2.71% and the z-score was -1.51.

As for `CCC1CCCCN1C(=O)c1sc2ncn(Cc3ccccc3F)c(=O)c2c1C` (stereo unspecified), the corrected activity, negative = more killing is -3.67% and the z-score was -1.34.

On to `COc1cccc(C(=O)N2CCN(C(=O)c3ccccc3OC)CC2)c1`, for which the corrected activity, negative = more killing was -2.57% and the z-score was -1.15.

`COc1ccc(CN2c3cccc[n+]3CC2(O)c2ccc(Cl)cc2)cc1` (stereo unspecified): the corrected activity, negative = more killing was 0.199% and the z-score is 0.0419.

With `CC1CCC2C(=O)N(c3ccc(N4CC5(C)CC4CC(C)(C)C5)c([N+](=O)[O-])c3)C(=O)C2C1` (stereo unspecified), the corrected activity, negative = more killing is -1.82% and the z-score was -0.661.

As for `Cc1ccc(C(=O)N2C(=O)C(c3ccccc3)Oc3ccccc32)cc1` (stereo unspecified), the corrected activity, negative = more killing is -10.8% and the z-score is -3.35.

On to `O=C1OC(c2ccccc2Cl)=NC1=Cc1ccccc1F`, for which the corrected activity, negative = more killing was -3.5% and the z-score was -1.49.

These data come from PubChem BioAssay AID1508625 (Wald Lab, School of Medicine, Case Western Reserve …, 2021).
